# Experimental data as given in PubChem BioAssay.
# Values joined by “and” are separate entries in the source; they are usually repeats but may differ in a detail not shown here. Identical values can stand only once. Active and inactive are the calls of the source.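 The calls were made as follows, unless noted: active = normalized viability below 100% at a tested concentration; inactive = the rest.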
# Columns and labels:
# [1] = Wnt pathway potentiators raising nuclear beta-catenin – imaging, WNT3A-conditioned medium, mouse C2C12, NPC library, primary screen (AID 1117326; in the data active = nuclear beta-catenin stimulation mostly above about 4.2%, no sharp cut-off; inactive = mostly below about 10%); details: stronger effect = higher value
# [2] = stimulators of insulin release from INS-1E, primary screen, cell-based, 5 mM glucose, NPC library (AID 1117329;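 active = compound raises insulin release from rat beta cells at 5 mM glucose, no numeric limit stated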); details: rat INS-1E insulin secretion, at 10 µM, stronger effect = higher value
# [3] = growth inhibition of GSK3B-pretreated HCT116 cells – cell-based, CellTiter-Glo, 0.2 to 20 µM (AID 1117336;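 active = compounds lowering colon cancer cell viability after pretreatment blocking the GSK3B kinase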); details: HCT116 viability after GSK3B inhibitor, at 20 µM, stronger effect = higher value
# [4] = inhibition of endothelial tube formation, primary screen, imaging, VEGF stimulated, CD31 staining, tube area, NPC library (AID 1117340;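 active = compound that reduces growth-factor-driven endothelial tube area in a mixed cell culture, no cutoff stated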); details: VEGF-stimulated ADSC/ECFC co-culture, at 10 µM, stronger effect = higher value
# [5] = GLP1 release stimulators, primary, NCI-H716, NPC library (AID 1117341;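 active = compound raises GLP1 secretion from the human gut endocrine cells, with no numeric limit stated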); details: NCI-H716 cells, at 10 µM, stronger effect = higher value
# [6] = HCT116 colon cancer cell growth inhibition, primary screen, CellTiter-Glo luminescence, NPC library (AID 1117342;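 active = compounds that lower survival of HCT116 colon cancer cells in the luminescence readout, no numeric limit stated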); details: at 20 µM (top of the series)
# [7] = reduced SW480 viability measured with CellTiter-Glo, NPC library, primary (AID 1117343;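 active = compounds that lower viability of the colon cancer cells in the luminescence readout, with no numeric limit stated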); details: CellTiter-Glo luminescence; at 20 µM (top of the series)
# [8] = NPC library primary testing for decreased DLD-1 cell viability via CellTiter-Glo (AID 1117346;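 active = compounds that lower survival of DLD-1 colon cancer cells in the luminescence readout, no cutoff given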); details: DLD-1 viability, CellTiter-Glo luminescence; at 20 µM (top of the series)
# [9] = target: 6-phosphogluconate dehydrogenase, decarboxylating (Homo sapiens) (UniProt P52209); assay: inhibition of human phosphogluconate dehydrogenase – biochemical, recombinant enzyme, NADPH absorbance, primary screen (AID 1159550;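 active = at least 20% inhibition of 6-phosphogluconate dehydrogenase activity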); details: recombinant 6PGD, NADPH absorbance 341 nm; at 10 µM; stronger effect = higher value
# [10] = modulation of C. elegans fzo-1 (AID 1259413; call rule not given here;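 also: fzo-1 mutant C. elegans worms in liquid wells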); details: C. elegans fzo-1 modulator screen, mean read-out; stronger effect = higher value
# [11] = EMT-state selective cytotoxicity in co-culture – imaging, PC-3E GFP, TEM4-18 mCherry, primary screen (AID 1345086;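 active = compounds killing one labelled cell type while sparing the other, by normalised counts and ratio limits, not self-fluorescent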;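 as to all read-outs here: cells exposed to compound for 72 h before imaging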;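 as to red/green cell ratio (normalised): normalised mesenchymal count divided by normalised epithelial count so high means epithelial killing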); details: PC-3E GFP / TEM4-18 mCherry co-culture, imaging cell counts, at 1 µM; for red/green cell ratio (normalised): actives lie on both sides, counts scaled to control wells, 1 = unselective
# [12] = viability loss with induced miR-34 in A549 – imaging, A549 dox-inducible miR-34, nuclei and caspase counts, primary screen (AID 1347080;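 active = compounds whose cell count with miR-34 switched on is under 0.7 times the count with it off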); details: A549 miR-34 inducible, Hoechst nuclei count, 48 h
# [13] = MELAS cybrid and Rieske KO viability enhancers – cell-based, MELAS cybrids, Rieske KO mouse fibroblasts, CellTiter-Glo, primary screen (AID 1508586;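 active = mean z-score across replicates of 1.96 or higher in either the MELAS or the Rieske mutant cell line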;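 also: z relative to plate mean and SD of compound and empty wells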); details: low glucose
# [14] = drug combination growth inhibition, ovarian cancer – cell-based, oncology-focused library, rucaparib conditional, profiling panel (AID 1508598); details: patient-derived ovarian cancer cells, CellTiter-Glo viability, 144 h, stronger effect = lower value
# [15] = target: NAD(+) hydrolase SARM1 (Homo sapiens) (UniProt Q6SZW1); assay: blocking NAD cleavage by SARM1 SAM-TIR – cell lysate, NAD-Glo luminescence (AID 1508614;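 active = compound whose remaining NAD level is above about 45 nM, limit read from the data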;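 also: higher remaining NAD means stronger inhibition of SARM1 NADase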); details: SAM-TIR HEK293T lysate NADase, at 1 µM, stronger effect = higher value
# [16] = target: Mitogen-activated protein kinase 7 (Homo sapiens) (UniProt Q13164); assay: Gal4-ERK5 driven luciferase induction – cell-based, HTS, primary screen (AID 1508626;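 active = luciferase signal above three times the same-plate solvent-only control wells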;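 also: luciferase driven by Gal4-ERK5 fusion binding five Gal4 sites before minimal TATA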); details: HeLa Gal4-ERK5 transactivation, 18 h, at 5 µM, stronger effect = higher value
# [17] = growth inhibition, single agents and combos, ICB984, cell-based, cisplatin or BGB combos, synergistic combos for chromothripsis tumors (AID 1671451; call rule not given here;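 also: cells exposed for 96 hours before readout; 0% = vehicle DMSO and 100% = killing by high DMSO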); details: ICB984 medulloblastoma cells, drug combinations, stronger effect = higher value
# F380Y = assay: BK channel mutant inhibitors and activators – cell-based, U2OS BacMam, thallium flux, beta subunits, selectivity assay, profiling panel (AID 1259406;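 active = thallium flux through the channel raised or lowered by more than 3 SD from vehicle-only wells, actives on both sides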;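 also: initial slope of Thallos dye fluorescence rise after thallium is added; log ratio against the mean of 0.3% DMSO vehicle wells on the same plate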); details: U2OS BacMam BK variants, at 30 µM
# F380Y/beta1 = assay: as above; details: U2OS BacMam BK variants, at 30 µM
# F380Y/beta2Delta = assay: as above; details: U2OS BacMam BK variants, at 30 µM
# [18] = measured here: epithelial PC-3E GFP cell survival
# [19] = measured here: mesenchymal TEM4-18 mCherry cell survival
# [20] = MELAS cybrid survival, CellTiter-Glo 48 h, stronger effect = higher value
# [21] = Rieske KO mouse fibroblast survival, CellTiter-Glo 72 h
# Chain of NAD(+) hydrolase SARM1 (Homo sapiens) (Q6SZW1 whole entry, looked up, the tested form may be a part): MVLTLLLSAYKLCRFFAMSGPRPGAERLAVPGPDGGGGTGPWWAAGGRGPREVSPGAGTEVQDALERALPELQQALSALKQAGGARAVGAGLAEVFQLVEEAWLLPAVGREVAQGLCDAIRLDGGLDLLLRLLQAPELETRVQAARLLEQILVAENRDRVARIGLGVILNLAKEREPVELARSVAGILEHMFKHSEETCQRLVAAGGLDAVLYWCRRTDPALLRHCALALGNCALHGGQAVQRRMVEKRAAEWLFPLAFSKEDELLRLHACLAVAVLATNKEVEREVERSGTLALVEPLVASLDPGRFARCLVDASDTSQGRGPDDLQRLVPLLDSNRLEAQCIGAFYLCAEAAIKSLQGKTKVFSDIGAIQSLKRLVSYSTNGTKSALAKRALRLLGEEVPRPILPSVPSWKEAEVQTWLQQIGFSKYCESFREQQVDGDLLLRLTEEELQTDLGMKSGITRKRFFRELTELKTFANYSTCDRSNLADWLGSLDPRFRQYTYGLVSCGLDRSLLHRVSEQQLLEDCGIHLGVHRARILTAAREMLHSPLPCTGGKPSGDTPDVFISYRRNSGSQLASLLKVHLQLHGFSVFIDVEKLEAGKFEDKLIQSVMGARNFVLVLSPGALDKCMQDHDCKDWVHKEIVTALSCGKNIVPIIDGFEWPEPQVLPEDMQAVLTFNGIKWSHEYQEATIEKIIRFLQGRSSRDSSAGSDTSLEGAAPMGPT
# Chain of 6-phosphogluconate dehydrogenase, decarboxylating (Homo sapiens) (P52209 whole entry, looked up): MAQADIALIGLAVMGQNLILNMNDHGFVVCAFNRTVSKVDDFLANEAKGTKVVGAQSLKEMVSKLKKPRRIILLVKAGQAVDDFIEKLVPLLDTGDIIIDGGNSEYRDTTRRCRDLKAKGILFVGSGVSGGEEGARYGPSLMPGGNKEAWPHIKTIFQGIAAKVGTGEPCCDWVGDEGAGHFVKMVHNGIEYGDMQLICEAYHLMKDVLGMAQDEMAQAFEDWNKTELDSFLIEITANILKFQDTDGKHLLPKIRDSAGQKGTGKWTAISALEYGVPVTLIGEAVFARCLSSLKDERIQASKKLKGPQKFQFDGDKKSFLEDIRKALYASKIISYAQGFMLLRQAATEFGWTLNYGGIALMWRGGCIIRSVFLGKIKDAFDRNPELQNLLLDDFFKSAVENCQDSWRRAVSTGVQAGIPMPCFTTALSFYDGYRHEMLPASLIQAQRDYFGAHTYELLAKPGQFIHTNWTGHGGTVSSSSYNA
# Chain of Mitogen-activated protein kinase 7 (Homo sapiens) (Q13164 whole entry, looked up, the tested form may be a part): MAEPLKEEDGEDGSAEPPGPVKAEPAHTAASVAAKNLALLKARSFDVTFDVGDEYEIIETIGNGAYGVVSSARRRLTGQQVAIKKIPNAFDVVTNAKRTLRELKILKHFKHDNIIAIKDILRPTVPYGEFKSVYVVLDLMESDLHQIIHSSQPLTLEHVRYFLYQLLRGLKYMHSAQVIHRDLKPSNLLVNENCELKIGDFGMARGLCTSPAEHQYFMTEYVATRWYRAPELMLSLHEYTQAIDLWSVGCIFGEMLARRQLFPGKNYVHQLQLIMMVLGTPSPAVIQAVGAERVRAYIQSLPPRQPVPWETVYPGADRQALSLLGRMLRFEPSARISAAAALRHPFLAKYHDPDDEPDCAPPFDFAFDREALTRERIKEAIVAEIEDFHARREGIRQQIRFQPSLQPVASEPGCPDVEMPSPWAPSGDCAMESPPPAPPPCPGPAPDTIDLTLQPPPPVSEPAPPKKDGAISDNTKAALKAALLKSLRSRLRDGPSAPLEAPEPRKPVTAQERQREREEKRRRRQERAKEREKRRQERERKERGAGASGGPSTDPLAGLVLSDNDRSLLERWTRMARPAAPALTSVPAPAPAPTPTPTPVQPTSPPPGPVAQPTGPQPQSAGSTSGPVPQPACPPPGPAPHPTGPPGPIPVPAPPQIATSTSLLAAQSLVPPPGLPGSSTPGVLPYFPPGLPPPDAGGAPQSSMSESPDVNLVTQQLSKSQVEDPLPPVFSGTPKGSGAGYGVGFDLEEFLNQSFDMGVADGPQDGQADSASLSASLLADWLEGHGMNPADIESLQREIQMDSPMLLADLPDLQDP
smiles,measurement,setting,value
CCCCCCNC(=O)n1cc(F)c(=O)[nH]c1=O,nuclear beta-catenin stimulation,[1]; at 10 µM,41.7% (active)
same,nuclear beta-catenin stimulation,"[1]; stimulation, at 2 µM",9.5%
same,insulin secretion stimulation,[2],0.3% (inactive)
same,viability decrease,[3],65.6% (active)
same,tube area decrease,[4],68.7% (active)
same,GLP1 secretion stimulation,[5],-0.8% (inactive)
same,inhibition of viability,[6],42% (inactive)
same,viability decrease (inhibition),[7],83.7% (active)
same,viability decrease (inhibition),[8],30.3% (inactive)
same,inhibition,[9],1.06% (inactive)
same,mean signal,[10],292 (inactive)
same,red/green cell ratio (normalised),[11],0.85 (inactive)
same,normalised cell number,[11]; [18],0.88
same,normalised cell number,[11]; [19],0.75
same,fold change,"[12]; stronger effect = lower value, cell number ratio, induced over uninduced",1.09 (inactive) and 1.08 (inactive)
same,fold change,[12]; measured here: relative caspase fold change +Dox/-Dox,1.38 and 0.815
same,cell count,"[12]; measured here: total cells with miR-34 induction, stronger effect = lower value",3390 and 2360
same,cell count,[12]; measured here: total cells without miR-34 induction,3110 and 2180
same,z-score,[13]; [20],-0.365 (inactive) and -0.769 (inactive)
same,z-score,[13]; [21],0.677 and -3.1
same,viability,"[14]; at 0.000305 µM, OCI-C5x cells, with rucaparib 10 µM, 100% = cells with rucaparib alone",125% (inactive)
same,viability,"[14]; at 0.000305 µM, OCI-C5x cells, without rucaparib",114% (inactive)
same,viability,"[14]; at 0.000305 µM, OCI-P5x cells, with rucaparib 20 µM, 100% = cells with rucaparib alone",108% (inactive)
same,viability,"[14]; at 0.000305 µM, OCI-P5x cells, without rucaparib",129% (inactive)
same,viability,"[14]; at 0.00122 µM, OCI-C5x cells, with rucaparib 10 µM, 100% = cells with rucaparib alone",128% (inactive)
same,viability,"[14]; at 0.00122 µM, OCI-C5x cells, without rucaparib",121% (inactive)
same,viability,"[14]; at 0.00122 µM, OCI-P5x cells, with rucaparib 20 µM, 100% = cells with rucaparib alone",115% (inactive)
same,viability,"[14]; at 0.00122 µM, OCI-P5x cells, without rucaparib",115% (inactive)
same,viability,"[14]; at 0.00488 µM, OCI-C5x cells, with rucaparib 10 µM, 100% = cells with rucaparib alone",115% (inactive)
same,viability,"[14]; at 0.00488 µM, OCI-C5x cells, without rucaparib",125% (inactive)
same,viability,"[14]; at 0.00488 µM, OCI-P5x cells, with rucaparib 20 µM, 100% = cells with rucaparib alone",108% (inactive)
same,viability,"[14]; at 0.00488 µM, OCI-P5x cells, without rucaparib",117% (inactive)
same,viability,"[14]; at 0.0195 µM, OCI-C5x cells, with rucaparib 10 µM, 100% = cells with rucaparib alone",114% (inactive)
same,viability,"[14]; at 0.0195 µM, OCI-C5x cells, without rucaparib",113% (inactive)
same,viability,"[14]; at 0.0195 µM, OCI-P5x cells, with rucaparib 20 µM, 100% = cells with rucaparib alone",107% (inactive)
same,viability,"[14]; at 0.0195 µM, OCI-P5x cells, without rucaparib",113% (inactive)
same,viability,"[14]; at 0.0781 µM, OCI-C5x cells, with rucaparib 10 µM, 100% = cells with rucaparib alone",134% (inactive)
same,viability,"[14]; at 0.0781 µM, OCI-C5x cells, without rucaparib",117% (inactive)
same,viability,"[14]; at 0.0781 µM, OCI-P5x cells, with rucaparib 20 µM, 100% = cells with rucaparib alone",103% (inactive)
same,viability,"[14]; at 0.0781 µM, OCI-P5x cells, without rucaparib",117% (inactive)
same,viability,"[14]; at 0.313 µM, OCI-C5x cells, with rucaparib 10 µM, 100% = cells with rucaparib alone",133% (inactive)
same,viability,"[14]; at 0.313 µM, OCI-C5x cells, without rucaparib",112% (inactive)
same,viability,"[14]; at 0.313 µM, OCI-P5x cells, with rucaparib 20 µM, 100% = cells with rucaparib alone",101% (inactive)
same,viability,"[14]; at 0.313 µM, OCI-P5x cells, without rucaparib",112% (inactive)
same,viability,"[14]; at 1.25 µM, OCI-C5x cells, with rucaparib 10 µM, 100% = cells with rucaparib alone",129% (inactive)
same,viability,"[14]; at 1.25 µM, OCI-C5x cells, without rucaparib",128% (inactive)
same,viability,"[14]; at 1.25 µM, OCI-P5x cells, with rucaparib 20 µM, 100% = cells with rucaparib alone",95.1% (active)
same,viability,"[14]; at 1.25 µM, OCI-P5x cells, without rucaparib",104% (inactive)
same,viability,"[14]; at 5 µM, OCI-C5x cells, with rucaparib 10 µM, 100% = cells with rucaparib alone",223% (inactive)
same,viability,"[14]; at 5 µM, OCI-C5x cells, without rucaparib",172% (inactive)
same,viability,"[14]; at 5 µM, OCI-P5x cells, with rucaparib 20 µM, 100% = cells with rucaparib alone",76.9% (active)
same,viability,"[14]; at 5 µM, OCI-P5x cells, without rucaparib",77.9% (active)
same,remaining NAD,[15],10 nM (inactive)
same,luciferase signal,[16],32 AU (inactive)
same,inhibition,"[17]; BGB IC20 combo, at 0.005 µM",-17.4% and -9.29%
same,inhibition,"[17]; BGB IC40 combo, at 0.005 µM",-22.5% and -2.82%
same,inhibition,"[17]; BGB IC40 combo, at 0.05 µM",-29.3% and 7.79%
same,inhibition,[17]; at 0.5 µM,-42.7% (inactive) and -3.92% (inactive)
same,inhibition,"[17]; cisplatin combo, at 0.05 µM",-33.9% and 7.79%
same,inhibition,"[17]; cisplatin combo, at 0.5 µM",-50% and -4.83%
same,inhibition,"[17]; cisplatin combo, at 5 µM",-43.5% and -25.3%
same,inhibition,"[17]; measured here: 5 uM single agent, at 5 µM",-14.5% and -8.95%
same,log fold change Tl+ flux,F380Y,-0.0314 (inactive)
same,log fold change Tl+ flux,F380Y/beta1,-0.0124 (inactive)
same,log fold change Tl+ flux,F380Y/beta2Delta,-0.0543 (inactive)
CCc1cccc2c3c([nH]c12)C(CC)(CC(=O)O)OCC3 (stereo unspecified),nuclear beta-catenin stimulation,[1]; at 10 µM,0.9% (inactive)
same,nuclear beta-catenin stimulation,"[1]; stimulation, at 2 µM",0.3%
same,insulin secretion stimulation,[2],-0.3% (inactive)
same,viability decrease,[3],-31.2% (inactive)
same,tube area decrease,[4],-16.6% (inactive)
same,GLP1 secretion stimulation,[5],-0.9% (inactive)
same,inhibition of viability,[6],1.5% (inactive)
same,viability decrease (inhibition),[7],-4.5% (inactive)
same,viability decrease (inhibition),[8],-11.6% (inactive)
same,inhibition,[9],-23.2% (inactive)
same,mean signal,[10],230 (inactive)
same,red/green cell ratio (normalised),[11],1.13 (inactive)
same,normalised cell number,[11]; [18],0.9
same,normalised cell number,[11]; [19],1.03
same,z-score,[13]; [20],-0.968 (inactive)
same,z-score,[13]; [21],-0.359
same,remaining NAD,[15],10 nM (inactive)
same,luciferase signal,[16],164 AU (inactive)
same,log fold change Tl+ flux,F380Y,0.0338 (inactive)
same,log fold change Tl+ flux,F380Y/beta1,0.0385 (inactive)
same,log fold change Tl+ flux,F380Y/beta2Delta,-0.0224 (inactive)
